Experiments:
Test in all cases: log2 ratio of Biotin-Ahx-Ub-VS probe labelling (fragment/DMSO); higher = less target engagement (more negative = stronger competition), active = hit call of the paper (q ≤ 0.05, log2 ratio ≤ -1)
Conditions in all cases: compound concentration: 200 uM; treatment time: 3 h
USP34 = USP34 (UniProt Q70CQ2)
Procedure, shortened: (§1)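 Labelling with Biotin-Ahx-Ub-VS (0.5 µM final, 1 h) followed a 3 h triplicate treatment of HEK293T lysate (495 µg per sample, Tris/CHAPS/IGEPAL buffer with protease inhibitors) with fragment at 200 µM or vehicle. Labelled DUBs were NeutrAvidin-enriched, digested with LysC and trypsin, and run by diaPASEF LC-MS/MS. The values, average log2 fragment/vehicle ratios by unpaired t-test, come from global-median-normalised Spectronaut label-free quantities. Proteins with ≥2 unique peptides were used.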

USP36 = target: T1, USP36 (UniProt Q9P275)
T1 sequence (whole entry): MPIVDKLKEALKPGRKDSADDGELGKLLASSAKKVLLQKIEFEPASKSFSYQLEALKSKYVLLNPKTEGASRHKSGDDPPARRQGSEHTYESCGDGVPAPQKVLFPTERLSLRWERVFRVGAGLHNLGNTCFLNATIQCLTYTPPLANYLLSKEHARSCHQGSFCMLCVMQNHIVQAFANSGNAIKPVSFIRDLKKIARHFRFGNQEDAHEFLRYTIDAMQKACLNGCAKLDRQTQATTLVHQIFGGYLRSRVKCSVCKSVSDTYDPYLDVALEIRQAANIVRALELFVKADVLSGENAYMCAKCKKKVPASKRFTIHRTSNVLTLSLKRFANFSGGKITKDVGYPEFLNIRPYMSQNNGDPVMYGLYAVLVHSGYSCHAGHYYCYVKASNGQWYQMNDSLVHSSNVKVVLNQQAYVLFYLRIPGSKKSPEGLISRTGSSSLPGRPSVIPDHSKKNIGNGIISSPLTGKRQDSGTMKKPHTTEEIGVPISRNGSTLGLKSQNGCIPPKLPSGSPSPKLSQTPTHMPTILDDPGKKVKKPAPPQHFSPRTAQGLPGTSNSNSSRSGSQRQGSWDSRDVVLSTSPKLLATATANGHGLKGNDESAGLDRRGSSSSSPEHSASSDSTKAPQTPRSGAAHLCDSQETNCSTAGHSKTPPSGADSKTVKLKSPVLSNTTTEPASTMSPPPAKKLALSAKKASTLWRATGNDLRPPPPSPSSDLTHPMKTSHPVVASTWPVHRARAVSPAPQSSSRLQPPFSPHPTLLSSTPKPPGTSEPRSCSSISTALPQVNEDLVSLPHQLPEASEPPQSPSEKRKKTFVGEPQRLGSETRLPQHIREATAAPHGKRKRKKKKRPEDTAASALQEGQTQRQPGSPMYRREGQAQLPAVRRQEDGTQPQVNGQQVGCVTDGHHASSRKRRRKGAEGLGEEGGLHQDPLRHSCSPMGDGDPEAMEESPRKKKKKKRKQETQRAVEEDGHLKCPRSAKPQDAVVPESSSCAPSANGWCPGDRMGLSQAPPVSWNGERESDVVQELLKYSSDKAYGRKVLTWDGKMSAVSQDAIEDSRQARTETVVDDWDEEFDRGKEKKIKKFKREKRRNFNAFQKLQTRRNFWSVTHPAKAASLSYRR
Procedure, shortened: as §1

USP38 = target: T2, USP38 (UniProt Q8NB14)
T2 sequence (whole entry): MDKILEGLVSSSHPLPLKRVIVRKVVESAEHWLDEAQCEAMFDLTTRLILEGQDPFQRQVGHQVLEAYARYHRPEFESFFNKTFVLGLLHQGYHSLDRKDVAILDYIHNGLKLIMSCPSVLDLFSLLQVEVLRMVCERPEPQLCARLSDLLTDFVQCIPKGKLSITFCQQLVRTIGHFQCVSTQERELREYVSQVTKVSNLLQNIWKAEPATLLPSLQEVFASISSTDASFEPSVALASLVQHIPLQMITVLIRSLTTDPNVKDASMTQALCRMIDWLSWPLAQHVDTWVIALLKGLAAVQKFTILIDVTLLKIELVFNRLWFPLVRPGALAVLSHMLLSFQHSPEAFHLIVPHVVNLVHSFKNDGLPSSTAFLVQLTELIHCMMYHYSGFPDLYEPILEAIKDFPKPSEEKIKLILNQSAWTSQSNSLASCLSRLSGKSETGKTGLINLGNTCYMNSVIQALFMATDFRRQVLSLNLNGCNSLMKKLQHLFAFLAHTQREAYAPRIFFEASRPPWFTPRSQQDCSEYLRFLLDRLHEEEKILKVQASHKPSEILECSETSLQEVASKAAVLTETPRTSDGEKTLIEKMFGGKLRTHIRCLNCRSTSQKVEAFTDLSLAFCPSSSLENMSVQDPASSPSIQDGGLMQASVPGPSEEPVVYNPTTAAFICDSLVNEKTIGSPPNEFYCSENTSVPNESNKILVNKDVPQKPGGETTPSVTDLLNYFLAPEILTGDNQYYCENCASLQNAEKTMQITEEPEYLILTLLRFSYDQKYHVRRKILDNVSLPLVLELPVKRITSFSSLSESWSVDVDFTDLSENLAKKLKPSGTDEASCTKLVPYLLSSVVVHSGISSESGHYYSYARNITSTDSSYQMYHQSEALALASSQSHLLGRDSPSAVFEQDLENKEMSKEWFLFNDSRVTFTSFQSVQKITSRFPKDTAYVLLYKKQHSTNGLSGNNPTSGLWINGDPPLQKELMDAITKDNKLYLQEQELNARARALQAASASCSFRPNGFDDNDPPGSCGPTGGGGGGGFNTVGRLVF
Procedure, shortened: as §1

USP39 = target: T3, USP39 (UniProt Q53GS9)
T3 sequence (whole entry): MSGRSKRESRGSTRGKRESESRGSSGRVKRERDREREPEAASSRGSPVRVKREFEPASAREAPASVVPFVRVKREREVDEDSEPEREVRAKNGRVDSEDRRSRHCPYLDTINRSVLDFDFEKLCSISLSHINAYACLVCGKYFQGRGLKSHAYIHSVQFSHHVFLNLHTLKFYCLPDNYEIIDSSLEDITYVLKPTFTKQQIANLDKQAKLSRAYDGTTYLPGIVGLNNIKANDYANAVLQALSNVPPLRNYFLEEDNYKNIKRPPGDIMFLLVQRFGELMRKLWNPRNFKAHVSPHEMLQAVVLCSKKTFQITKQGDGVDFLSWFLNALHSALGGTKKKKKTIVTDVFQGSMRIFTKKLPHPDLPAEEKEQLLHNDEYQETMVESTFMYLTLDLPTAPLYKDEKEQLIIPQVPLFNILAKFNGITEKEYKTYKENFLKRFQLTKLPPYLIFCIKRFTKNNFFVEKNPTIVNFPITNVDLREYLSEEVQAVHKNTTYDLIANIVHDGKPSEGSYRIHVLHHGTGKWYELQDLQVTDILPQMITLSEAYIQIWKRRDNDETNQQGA
Procedure, shortened: as §1

USP4 = target: T4, USP4 (UniProt Q13107)
T4 sequence (whole entry): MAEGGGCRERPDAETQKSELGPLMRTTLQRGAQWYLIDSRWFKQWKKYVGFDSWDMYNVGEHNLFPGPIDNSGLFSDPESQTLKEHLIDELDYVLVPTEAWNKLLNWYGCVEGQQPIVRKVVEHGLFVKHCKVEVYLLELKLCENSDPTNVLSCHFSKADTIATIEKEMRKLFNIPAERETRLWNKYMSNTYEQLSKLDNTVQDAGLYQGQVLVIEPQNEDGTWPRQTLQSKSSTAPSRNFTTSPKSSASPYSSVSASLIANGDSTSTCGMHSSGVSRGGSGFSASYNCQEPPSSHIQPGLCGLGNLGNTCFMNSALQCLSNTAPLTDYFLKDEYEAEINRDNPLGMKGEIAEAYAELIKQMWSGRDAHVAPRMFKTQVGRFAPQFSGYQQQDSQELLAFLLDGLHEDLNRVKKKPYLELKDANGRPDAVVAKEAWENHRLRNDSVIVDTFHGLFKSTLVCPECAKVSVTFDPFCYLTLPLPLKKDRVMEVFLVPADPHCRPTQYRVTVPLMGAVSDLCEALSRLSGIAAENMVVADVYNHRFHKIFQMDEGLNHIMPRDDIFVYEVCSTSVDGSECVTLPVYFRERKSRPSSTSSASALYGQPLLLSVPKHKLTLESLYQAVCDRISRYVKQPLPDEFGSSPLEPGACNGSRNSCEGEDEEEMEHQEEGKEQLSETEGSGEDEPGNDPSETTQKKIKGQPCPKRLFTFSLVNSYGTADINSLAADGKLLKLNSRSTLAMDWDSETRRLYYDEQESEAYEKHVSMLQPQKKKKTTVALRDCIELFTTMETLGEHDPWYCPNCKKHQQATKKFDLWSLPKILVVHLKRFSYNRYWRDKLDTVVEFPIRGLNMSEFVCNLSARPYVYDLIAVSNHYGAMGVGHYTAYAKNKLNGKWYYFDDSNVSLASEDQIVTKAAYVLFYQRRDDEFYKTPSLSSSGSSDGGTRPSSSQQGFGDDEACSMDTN
Procedure, shortened: as §1

Measured: log2 ratio of Biotin-Ahx-Ub-VS probe labelling

USP34, sequence (Q70CQ2 whole entry, the tested form may be a part): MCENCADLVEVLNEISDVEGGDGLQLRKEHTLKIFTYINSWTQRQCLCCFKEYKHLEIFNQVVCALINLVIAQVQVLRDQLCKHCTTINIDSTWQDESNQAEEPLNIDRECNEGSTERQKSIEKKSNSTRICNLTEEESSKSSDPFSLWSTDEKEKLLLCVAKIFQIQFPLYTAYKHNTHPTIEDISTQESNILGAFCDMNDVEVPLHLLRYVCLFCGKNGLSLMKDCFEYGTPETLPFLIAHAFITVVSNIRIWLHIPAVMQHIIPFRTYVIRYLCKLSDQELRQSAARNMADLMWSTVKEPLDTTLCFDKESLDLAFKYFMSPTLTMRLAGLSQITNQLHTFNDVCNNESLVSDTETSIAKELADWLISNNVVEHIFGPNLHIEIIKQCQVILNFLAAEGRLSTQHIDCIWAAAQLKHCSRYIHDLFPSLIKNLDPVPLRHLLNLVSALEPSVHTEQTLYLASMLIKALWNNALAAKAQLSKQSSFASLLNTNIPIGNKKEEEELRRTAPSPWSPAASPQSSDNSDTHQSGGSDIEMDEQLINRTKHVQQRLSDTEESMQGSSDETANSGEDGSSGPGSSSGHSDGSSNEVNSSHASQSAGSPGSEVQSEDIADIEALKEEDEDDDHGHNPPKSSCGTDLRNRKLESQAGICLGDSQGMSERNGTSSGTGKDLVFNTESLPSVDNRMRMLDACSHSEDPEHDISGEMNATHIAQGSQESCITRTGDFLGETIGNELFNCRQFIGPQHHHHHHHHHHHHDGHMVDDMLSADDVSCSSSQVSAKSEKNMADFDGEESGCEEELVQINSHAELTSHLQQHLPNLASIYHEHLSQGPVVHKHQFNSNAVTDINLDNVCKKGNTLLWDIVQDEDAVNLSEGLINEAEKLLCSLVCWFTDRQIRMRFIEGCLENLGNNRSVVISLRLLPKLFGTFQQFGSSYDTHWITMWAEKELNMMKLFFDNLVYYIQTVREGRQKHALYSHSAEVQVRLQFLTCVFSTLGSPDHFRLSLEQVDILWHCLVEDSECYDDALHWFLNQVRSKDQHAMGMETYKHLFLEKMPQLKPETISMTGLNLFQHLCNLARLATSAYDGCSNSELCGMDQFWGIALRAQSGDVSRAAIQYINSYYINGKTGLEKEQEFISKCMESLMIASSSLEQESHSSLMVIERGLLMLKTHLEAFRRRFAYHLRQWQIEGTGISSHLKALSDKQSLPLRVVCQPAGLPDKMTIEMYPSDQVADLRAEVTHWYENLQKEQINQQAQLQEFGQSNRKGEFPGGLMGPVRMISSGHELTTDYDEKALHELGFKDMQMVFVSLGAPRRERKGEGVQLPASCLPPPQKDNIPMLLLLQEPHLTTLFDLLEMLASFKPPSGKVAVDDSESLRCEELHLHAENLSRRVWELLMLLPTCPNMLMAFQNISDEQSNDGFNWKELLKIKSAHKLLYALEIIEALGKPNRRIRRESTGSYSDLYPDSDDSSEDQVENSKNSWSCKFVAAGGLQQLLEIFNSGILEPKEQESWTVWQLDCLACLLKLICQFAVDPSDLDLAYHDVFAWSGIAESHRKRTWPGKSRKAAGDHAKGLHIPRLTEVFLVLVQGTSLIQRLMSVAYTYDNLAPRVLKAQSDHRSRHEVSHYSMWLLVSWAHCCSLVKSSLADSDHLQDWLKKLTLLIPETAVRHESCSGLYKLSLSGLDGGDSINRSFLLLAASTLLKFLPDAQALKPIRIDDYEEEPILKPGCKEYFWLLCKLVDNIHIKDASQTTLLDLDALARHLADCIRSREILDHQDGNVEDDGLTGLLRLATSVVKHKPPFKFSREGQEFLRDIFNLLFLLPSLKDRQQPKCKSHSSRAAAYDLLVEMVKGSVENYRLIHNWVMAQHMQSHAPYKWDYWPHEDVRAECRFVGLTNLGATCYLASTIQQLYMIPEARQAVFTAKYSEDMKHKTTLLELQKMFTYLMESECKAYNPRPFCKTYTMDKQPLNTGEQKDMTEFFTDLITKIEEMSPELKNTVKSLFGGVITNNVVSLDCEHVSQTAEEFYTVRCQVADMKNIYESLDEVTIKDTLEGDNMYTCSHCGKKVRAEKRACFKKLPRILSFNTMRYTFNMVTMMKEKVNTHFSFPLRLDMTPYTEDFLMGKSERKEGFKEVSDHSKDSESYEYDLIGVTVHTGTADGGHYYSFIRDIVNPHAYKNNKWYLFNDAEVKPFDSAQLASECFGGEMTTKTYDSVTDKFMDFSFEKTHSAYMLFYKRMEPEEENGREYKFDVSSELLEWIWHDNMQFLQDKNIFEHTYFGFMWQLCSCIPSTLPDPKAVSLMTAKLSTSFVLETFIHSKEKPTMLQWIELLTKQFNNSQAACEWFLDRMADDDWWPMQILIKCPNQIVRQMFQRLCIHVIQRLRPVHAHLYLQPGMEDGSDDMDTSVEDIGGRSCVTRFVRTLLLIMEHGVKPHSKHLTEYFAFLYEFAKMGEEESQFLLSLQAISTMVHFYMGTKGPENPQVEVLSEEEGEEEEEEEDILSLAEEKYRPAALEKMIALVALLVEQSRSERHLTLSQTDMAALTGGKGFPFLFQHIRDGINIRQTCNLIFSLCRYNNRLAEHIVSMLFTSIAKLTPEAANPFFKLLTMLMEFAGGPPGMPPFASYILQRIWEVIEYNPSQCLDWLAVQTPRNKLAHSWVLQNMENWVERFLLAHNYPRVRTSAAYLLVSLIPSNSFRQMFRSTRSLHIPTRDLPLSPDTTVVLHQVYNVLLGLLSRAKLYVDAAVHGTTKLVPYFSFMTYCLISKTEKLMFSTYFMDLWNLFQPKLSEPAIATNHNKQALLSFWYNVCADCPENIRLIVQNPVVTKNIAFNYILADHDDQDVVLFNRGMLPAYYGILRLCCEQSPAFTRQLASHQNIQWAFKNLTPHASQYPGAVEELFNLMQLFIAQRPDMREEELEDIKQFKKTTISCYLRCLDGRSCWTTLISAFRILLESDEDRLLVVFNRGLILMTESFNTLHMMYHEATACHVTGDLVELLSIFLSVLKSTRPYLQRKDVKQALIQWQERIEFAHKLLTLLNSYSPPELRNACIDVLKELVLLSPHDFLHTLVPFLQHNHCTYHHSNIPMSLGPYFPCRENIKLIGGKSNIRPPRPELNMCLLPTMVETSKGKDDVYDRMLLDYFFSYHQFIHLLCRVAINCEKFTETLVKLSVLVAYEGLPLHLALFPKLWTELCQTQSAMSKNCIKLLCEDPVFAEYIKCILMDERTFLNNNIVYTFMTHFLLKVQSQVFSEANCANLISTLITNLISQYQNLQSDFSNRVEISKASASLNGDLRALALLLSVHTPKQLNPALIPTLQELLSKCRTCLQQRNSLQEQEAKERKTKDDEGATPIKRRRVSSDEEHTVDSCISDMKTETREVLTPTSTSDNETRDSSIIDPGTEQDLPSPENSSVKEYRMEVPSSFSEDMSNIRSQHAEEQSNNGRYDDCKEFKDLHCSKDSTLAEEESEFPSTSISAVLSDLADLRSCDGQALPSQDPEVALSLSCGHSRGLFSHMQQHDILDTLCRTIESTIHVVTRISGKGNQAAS

O=C(CCl)NCc1ccc(N2CCOCC2)nc1
inactive: USP34 -0.0991 | USP36 -0.161 | USP38 -0.0678 | USP39 -0.00187 | USP4 0.0133

Reference: the supplement of paper PMC11732987, “Enantioselective OTUD7B fragment discovery through chemoproteomics screening and high-throughput optimisation” (Communications Chemistry, 2025)
